# The list is not random: actives were taken first. Their share in the collection is about 7.4%.
# FXIa mix inh: factor XIa (human) inhibition, mixture screen; P03951; AID 680; purified FXIa, fluorogenic substrate, pooled mixtures; inhibition, % at 5 µM; 62,000 compounds, 0.19% hits;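 further: each value is inhibition by a whole ten-compound pool holding the compound; 0% = enzyme with no mixture and 100% = wells lacking enzyme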
# FXIIa inh mix: blocks human factor XIIa in pooled compound mixtures; P00748; purified FXIIa, fluorogenic substrate; inhibition, % at 5 µM; 62,000 compounds, 0.2% hits;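 further: 0% = enzyme without compound and 100% = no enzyme blank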
# Target sequence (P00748 20-372 limits assumed): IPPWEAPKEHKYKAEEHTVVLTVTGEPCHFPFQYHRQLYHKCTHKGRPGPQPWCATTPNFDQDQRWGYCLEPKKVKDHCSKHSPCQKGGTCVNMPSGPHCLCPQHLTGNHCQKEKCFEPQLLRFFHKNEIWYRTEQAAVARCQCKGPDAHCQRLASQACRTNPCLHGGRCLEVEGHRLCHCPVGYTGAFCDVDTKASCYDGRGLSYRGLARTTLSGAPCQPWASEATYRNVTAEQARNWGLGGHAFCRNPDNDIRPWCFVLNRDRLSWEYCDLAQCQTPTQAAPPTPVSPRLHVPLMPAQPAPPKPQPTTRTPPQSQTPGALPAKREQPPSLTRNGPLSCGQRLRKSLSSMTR
# Target sequence (P00748 373-615 limits assumed): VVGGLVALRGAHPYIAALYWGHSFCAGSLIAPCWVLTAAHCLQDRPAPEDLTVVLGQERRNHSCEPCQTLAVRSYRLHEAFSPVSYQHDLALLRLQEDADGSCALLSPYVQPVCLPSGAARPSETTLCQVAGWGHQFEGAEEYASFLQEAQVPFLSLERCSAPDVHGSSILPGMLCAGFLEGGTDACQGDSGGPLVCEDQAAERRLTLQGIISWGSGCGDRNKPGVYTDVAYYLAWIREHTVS
# M1 antagonist: M1 muscarinic receptor (rat) antagonism. 64,000 compounds, 3.4% hits. P08482. CHO-M1 cells, Fluo-4 calcium, ACh EC80 antagonist mode; active compounds read low. B-score at 10 µM;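 active means calcium fluorescence response, raw or row-and-column corrected B-score, differing from the plate sample mean either way at a set confidence level, mostly lower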
# M1 ag: activates the M1 muscarinic receptor. 64,000 compounds, 3% hits. AID 626. B-score at 10 µM. CHO-M1 cells, Fluo-4 calcium fluorescence, agonist mode; active compounds read high;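 active means fluorescence rise, raw or as B-score row- and column-corrected plate score, outside the 99.7% band of its plate's samples, either direction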
# DAT uptake mod: modulates human dopamine transporter uptake under cocaine. Q01959. LLC-PK1 hDAT cells, [14C]-dopamine uptake with cocaine IC80; actives deviate in either direction. 110,000 compounds, 1.3% hits. B-score at 10 µM. AID 449768;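 active means Z score or B-score, a plate-position-corrected score, falls beyond the plate's 99.7% confidence bounds, in either direction; inactive means both scores lie inside the 99.7% bounds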;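 further: scored against the spread of the other compound wells on the same plate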
# D1 mod: allosteric modulators of human D1 dopamine receptor. AID 641. HEK293 D1, CRE-luciferase, dopamine EC30 potentiation; actives deviate in either direction. B-score at 10 µM. 58,000 compounds, 5.9% hits;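 active means luminescence count or its row- and column-corrected plate score outside the 99.7% band of the plate's sample wells, on either side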
# D1 mod confirm: D1 receptor (human) allosteric modulation, confirmed. luminescence at 10 µM. AID 642. 2,200 compounds, 88% hits. shares compounds with D1 mod. HEK293 D1 CRE-luciferase, dopamine EC30 potentiation; active compounds read high;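 active means luminescence in either of two replicates above the same-plate mean plus 3 SD of the low-dose dopamine control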
# D1 no dopamine: D1 (human) signaling in absence of dopamine. luminescence at 10 µM. shares compounds with D1 mod. HEK293 D1 CRE-luciferase, luminescence, no dopamine; active compounds read high. 1,900 compounds, 0.8% hits; in the data active means luminescence above about 3900
# Isoprot counter: counter-screen for D1 modulators: isoproterenol response in HEK293 cells; shares compounds with D1 mod; HEK293 D1 CRE-luciferase, isoproterenol EC30 counter-screen; calls only at 10 µM; 2,200 compounds, 63% hits; AID 647;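 active means luminescence in either replicate above plate mean of wells with a partly effective reference agonist dose plus 3 SD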;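 further: isoproterenol raises cAMP through native beta-adrenoceptor Gs so signal bypasses D1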
# The depositor's hits bear a star; i = inactive; x = not tested or not shown; + = active, no number. Unless noted, no stated cut-off is given here; in the data, active means inhibition above about 20% (passing the limit was not always enough); inactive means the rest.
SMILES,FXIa mix inh,FXIIa inh mix,M1 antagonist,M1 ag,DAT uptake mod,D1 mod,D1 mod confirm,D1 no dopamine,Isoprot counter
COc1cc2[nH]c(=O)n(CCC(=O)N3CCN(c4cc(Cl)ccc4C)CC3)c(=O)c2cc1OC,1,1,x,x,x,-0.089,x,x,x
CCOC(=O)Cc1cnc(NC(=O)Cn2nnc(-c3ccc(OCC)cc3)n2)s1,5,1,-1,-0.0095,0.73,0.13,x,x,x
CCCCc1nc2n[nH]c(N)c2c2c1CCCC2,10,-43,0.79,-0.64,0.91,21*,20280*,1464,+
CCSc1oc(-c2cccs2)nc1S(=O)(=O)c1ccccc1,10,4,-0.36,-0.34,-0.46,15*,18740*,1592,+
Cc1ccc(C(=O)CSc2nnc(COc3cccc(C)c3)o2)cc1,1,9,1.4,0.0042,-1.4,-0.69,x,x,x
CN(C(=O)CSc1nc(N)nn1-c1ccccc1)c1ccccc1,3,-17,0.054,-0.68,2.1,11*,6016,1696,i
Cc1cc(=O)oc2cc(OC(C)C(=O)Nc3nccs3)ccc12 (configuration not stated),7,-1,-0.8,-0.78,0.32,4.6*,12128*,1736,+
CCOc1ccc(-n2c(SC)nc3c(c2=O)SCC3)cc1,9,6,0.43,-0.3,-0.61,-0.14,x,x,x
CC(C)CCSc1nc2c(c(=O)[nH]c(=O)n2C)n1CCc1ccccc1,x,x,-0.0065,-0.00027,-0.22,2.6*,15840*,1540,+
CC1CCN(Cc2nc3c(c(=O)n(C)c(=O)n3C)n2Cc2c(F)cccc2Cl)CC1,x,x,0.38,0.02,x,0.56,x,x,x
CCCSc1nsc(SCCC)c1C(N)=O,5,4,-0.55,-0.0053,-0.15,4.4*,9628*,1436,i
COc1cccc(NC(=O)CSc2nnc(CN3CCOCC3)n2C)c1,x,x,x,x,-0.63,x,x,x,x
CCOc1ccc(C(=O)Nc2nnc(C)s2)cc1OCC,0,2,0.091,-0.23,-0.11,5.9*,13964*,x,+
COc1ccc(C(=O)OCCNC(=O)c2c(Cl)nc3ccccn23)cc1,5,-16,0.42,0.71,2.3,5.1*,13996*,1764,+
COc1ccc(CNC(=O)C2CSCCS2)cc1 (configuration not stated),3,-1,0.57,-0.44,-0.053,0.18,x,x,x
COc1ccc(Oc2nc3ccccc3n3cccc23)cc1,x,x,x,x,-0.43,x,x,x,x
O=C1CS/C(=C/C(=O)c2ccccc2)N1,-1,13,-0.16,0.0072,0.95,0.39,x,x,x
COc1ccc(N2CCN(CCC(N)=O)CC2)cc1,x,x,x,x,-0.42,x,x,x,x
CCOC(=O)c1nn(-c2ccccc2)c(=O)c2c(N)scc12,8,3,0.33,-0.38,0.53,6.3*,16104*,1620,+
C/C=C/CSc1nc2c(c(=O)[nH]c(=O)n2C)n1C(C)C,5,10,-0.54,-0.25,-0.18,6*,12796*,1768,+
COC(=O)Cc1c(C)c2ccc(OCC(C)=O)c(C)c2oc1=O,2,-1,-0.01,-0.31,-0.72,-0.47,x,x,x
CN(CC(=O)Nc1cccnc1)S(=O)(=O)c1cc(Cl)ccc1Cl,8,2,0.62,-1.6,0.061,x,x,x,x
O=C(NCc1ccco1)c1nn(-c2ccccc2)c(=O)c2ccccc12,6,1,0.054,0.051,-0.19,5.2*,15012*,1664,i
CCS(=O)(=O)c1nc2ccccc2n1Cc1ccccc1Cl,3,0,-0.48,-0.22,-1.3,16*,16608*,1152,+
CCOc1ccc(-c2nnn(CC(=O)NCc3ccc(OC)cc3)n2)cc1OCC,-4,3,1.4,-0.79,-0.6,5.3*,6444*,1592,i
CCCCN=Cc1sc2ccc(OCC)cc2c1O,x,x,x,x,2.5,x,x,x,x
O=C(CSc1nnnn1-c1cccnc1)Nc1ccc(OCc2ccccc2)cc1,x,x,x,x,0.054,x,x,x,x
CCC(C)NC(=O)CS(=O)Cc1nc(-c2cccc(OC)c2)oc1C (configuration not stated),7,1,-0.38,-0.48,-0.31,0.22,x,x,x

# Screening data: PubChem BioAssay, several laboratories
